D1 PAM = enhances dopamine response at the human D1 receptor; HEK293 TREx D1 cells, calcium flux, dopamine EC20 potentiation; potentiation, % at 10 µM; 360,000 compounds, 0.036% hits; P21728; in the data active = potentiation above about 30%; note: 0% is about no effect
GALK inhibitor = blocks human galactokinase activity | P51570 | Purified GALK, Kinase-Glo residual ATP luminescence | Potency, µM (titrated, usually from 57.5 µM), for inactives: at the top dose activity change, negative = inhibition, most hits filed as inhibitors | 270,000 compounds, 0.007% hits | AID 1868; note: potency is the fitted concentration of half-maximal effect; % is set by controls: 0 for no effect and ±100 for the full control effect
Target sequence (P51570 whole entry, looked up): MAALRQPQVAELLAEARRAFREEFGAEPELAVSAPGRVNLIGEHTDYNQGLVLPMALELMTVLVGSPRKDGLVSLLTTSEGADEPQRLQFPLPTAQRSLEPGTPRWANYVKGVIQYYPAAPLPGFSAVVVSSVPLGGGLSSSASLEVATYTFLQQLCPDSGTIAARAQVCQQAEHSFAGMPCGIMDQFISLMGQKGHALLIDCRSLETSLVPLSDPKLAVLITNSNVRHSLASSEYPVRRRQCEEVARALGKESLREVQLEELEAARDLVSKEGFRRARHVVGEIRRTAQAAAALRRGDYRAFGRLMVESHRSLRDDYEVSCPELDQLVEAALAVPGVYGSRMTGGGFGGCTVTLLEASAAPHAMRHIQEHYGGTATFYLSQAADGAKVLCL
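GALK at 5 nM final was combined with compound, 35 uM ATP and 100 uM galactose in HEPES pH8.0 with MgCl2 and DTT. The reaction ran one hour at room temperature before luminescent ATP detection.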
USP2a block = USP2a (human) protease inhibition | USP2 core, Ub-CHOP2 coupled fluorogenic reporter, 485/531 | Potency, µM (top dose mostly 38.3 µM), without a hit: at the top dose activity change, negative = inhibition, most hits filed as inhibitors | 330,000 compounds, 0.01% hits | AID 463254 | O75604;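 note: potency is the fitted concentration of half-maximal effect; plate controls were DMSO wells for no effect and full inhibition by NEM control for full effect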
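USP2 core (10nM final) preincubated 30min RT with compound in 20mM Tris-HCl pH 8.0, 2mM CaCl2, 2mM beta-mercaptoethanol, 0.05% CHAPS; 25nM Ub-CHOP2 plus 25nM reporter substrate added, fluorescence (Ex485/Em531) read after 60min.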
D1 antag = human D1 dopamine receptor antagonism; 360,000 compounds, 3.2% hits; activity change, negative = inhibition, % at 10 µM; P21728; HEK293 TREx D1 cells, calcium flux, dopamine EC80; active compounds read low; in the data active = activity change below about -30%; note: % is set by controls: 0 for no effect and ±100 for the full control effect
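HEK293 T-REx cells expressing inducible, force-coupled D1 receptor; no-wash Ca dye, 30–90 min RT. Cmpd → 180 s read at 1 Hz → EC80 DA → 180 s read.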
D1 agonist = activates the human D1 dopamine receptor; activation, % at 2 µM; HEK293 T-REx D1 cells, calcium flux, agonist mode; 360,000 compounds, 1% hits; P21728; AID 504660; in the data active = activation above about 30%; note: 0% is about no effect
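Agonism was scored from calcium flux recorded over 180 s (1 read/s) after pintool compound addition, following a 10-cycle baseline. Cells were inducible force-coupled HEK293 TREx D1, plated overnight at 30 C and loaded with no-wash calcium dye.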
Eya2 inh = inhibitors of human Eya2 phosphatase activity | 330,000 compounds, 0.006% hits | AID 488837 | recombinant Eya2, OMFP fluorescence dephosphorylation (OMFP is methylfluorescein phosphate) | Potency, µM (top dose mostly 76.9 µM), without a hit: top-dose activity, negative = inhibition, actives largely listed as inhibitors; note: potency is the fitted concentration of half-maximal effect; % is set by controls: 0 for no effect and ±100 for the full control effect
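Eya2 protein (added as 0.2 uM solution) was preincubated with compound for 10 min at ambient temperature in 50 mM HEPES pH 7.5, 50 mM NaCl, 5 uM MgCl2, 0.05% BSA, 1 mM DTT. OMFP (added at 50 uM) then reacted 10 min; fluorescence read at 485/525 nm.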
* hit, by the source's call. An excerpt weighted towards active compounds, which were near 3.9% of everything screened. Unless noted, calls come from the whole dose curve; as a rule, active = well fitted inhibition curve with a large enough effect; inconclusive = small, poorly fitted or top-dose-only effect, or effect the other way; inactive = flat fitted curve, though single readings scatter.

Screening COc1ccc(C2CC(c3ccc(F)cc3)=NN2c2ccccc2)cc1OC (configuration not stated) returned D1 PAM 1, GALK inhibitor 0%, USP2a block 2%, D1 antag -78*, D1 agonist 6 and Eya2 inh -15%.
For Cc1ccc(NC(=O)Cc2ccc([N+](=O)[O-])cc2)c(Br)c1 the results were D1 PAM -3, GALK inhibitor 1%, USP2a block 2%, D1 antag -45*, D1 agonist 16 and Eya2 inh -2%.
`C=CCn1c(SCC(=O)Nc2ccc(O)cc2)nc2sc(CC)cc2c1=O` gave D1 PAM -2, GALK inhibitor 17%, USP2a block 6%, D1 antag -31*, D1 agonist 0 and Eya2 inh -2%.
`Cc1onc(-c2ccccc2)c1C(=O)N1CCCCCC1` gave D1 PAM 7, GALK inhibitor 3%, USP2a block -1%, D1 antag 14, D1 agonist 2 and Eya2 inh 2%.
For Cc1cccc(NC(=O)c2ccccc2SCc2ccc(F)cc2)n1 the results were D1 PAM 0, USP2a block -3%, D1 antag -34*, D1 agonist 3 and Eya2 inh -10%.
Screening COc1ccccc1C(=O)N1CCC(c2c[nH]c3ccccc23)(c2c[nH]c3ccccc23)CC1 returned D1 PAM -3, D1 antag 12 and D1 agonist 1.
`O=C1C=C(NC(=O)Nc2ccc(Cl)c(Cl)c2)CCC1` gave D1 PAM -9, GALK inhibitor 1%, USP2a block 4%, D1 antag -54*, D1 agonist 13 and Eya2 inh 11%.
`CCOc1ccccc1CNC(=O)CN1C(=O)c2cccnc2Oc2ccc(Cl)cc21` gave D1 PAM 2, D1 antag 5 and D1 agonist -2.
CCCCCCCCOC(=O)C[N+](C)(C)C/C=C(/C)Cl was read as D1 PAM -6, GALK inhibitor 0%, USP2a block -2%, D1 antag 9, D1 agonist 1 and Eya2 inh -7%.
COc1cccc(CNC(=O)CCc2cn(Cc3ccccc3Cl)c3ccccc23)c1 was read as D1 PAM 1, D1 antag -9 and D1 agonist 33*.
Screening CC(C)Cc1ccc(C(C)C(=O)OCC(=O)c2c[nH]c3ccccc23)cc1 (configuration not stated) returned D1 PAM -4, GALK inhibitor -3%, USP2a block -4%, D1 antag -27, D1 agonist 37* and Eya2 inh -37%.
`Cn1c(SCC(=O)NCCNC(=O)CSc2nnc(C(F)(F)F)n2C)nnc1C(F)(F)F` gave D1 PAM -1, GALK inhibitor 0%, USP2a block 2%, D1 antag -32*, D1 agonist -1 and Eya2 inh 2%.
For CC(C)N(CCC(=O)c1ccc2ccccc2c1)Cc1ccccc1 the results were D1 PAM -7, USP2a block 3%, D1 antag -32*, D1 agonist 1 and Eya2 inh 5%.
For CN(CC(=O)Nc1ccc(F)c(F)c1F)c1ncnc2sccc12 the results were D1 PAM -11, GALK inhibitor 0%, USP2a block 1%, D1 antag -9, D1 agonist 8 and Eya2 inh 0%.
`CCOC(=O)c1c(NC(=S)NNS(=O)(=O)c2ccc(Br)cc2)sc2c1CCCCC2` gave D1 PAM -7, GALK inhibitor 8%, USP2a block 1%, D1 antag -33*, D1 agonist 11 and Eya2 inh -11%.
`CCOc1ccc(/C=C2\SC(=S)N(CCC(=O)N(CCO)c3ccccc3)C2=O)cc1` gave D1 PAM -3, GALK inhibitor 0%, USP2a block -3%, D1 antag -31*, D1 agonist 9 and Eya2 inh -5%.
COc1ccc(CNC(=O)c2oc3c(c2C)-c2nn(Cc4ccccc4Cl)cc2CC3)cc1 was read as D1 PAM 0, D1 antag -11 and D1 agonist 2.
Cc1nnc(SCC(=O)Nc2cccc(S(=O)(=O)N(C)c3ccccc3)c2)s1 was read as D1 PAM -2, GALK inhibitor 1%, USP2a block 2%, D1 antag 6, D1 agonist 34* and Eya2 inh 6%.
For CC(Oc1ccc(Cl)cc1)C(=O)NCCCn1ccnc1 (configuration not stated) the results were D1 PAM -7, GALK inhibitor 0%, USP2a block -5%, D1 antag 4, D1 agonist 0 and Eya2 inh 0%.
For COc1cccc(CNc2ncnc3onc(-c4ccc(F)cc4)c23)c1 the results were D1 PAM 1, D1 antag -2 and D1 agonist 9.
`CCCCOc1nnc(-c2ccc(OCC)cc2)c2ccccc12` gave D1 PAM -5, D1 antag -15 and D1 agonist -2.
`COCCCN(C(=O)c1ccco1)c1nc(-c2cc(OC)ccc2OC)cs1` gave D1 PAM 5, GALK inhibitor 0%, USP2a block 2%, D1 antag -41*, D1 agonist 6 and Eya2 inh -1%.
CSc1ccccc1NC(=O)Nc1ccc(F)c(Cl)c1 was read as D1 PAM -4, GALK inhibitor -1%, USP2a block -1%, D1 antag -32*, D1 agonist 9 and Eya2 inh 0%.
Cc1ccc(C)c(NC(=S)NNC(=O)c2ccco2)c1 was read as D1 PAM -8, GALK inhibitor -1%, USP2a block 3%, D1 antag -35*, D1 agonist 3 and Eya2 inh -11%.
For CCc1nnc(NC(=O)CSc2nc3c([nH]c4ccccc43)c(=O)n2-c2ccc(OC)cc2)s1 the results were D1 PAM -6, D1 antag 8 and D1 agonist 3.
CCc1cccc(C)c1NC(=O)c1cc(S(=O)(=O)NCc2ccccc2Cl)ccc1F was read as D1 PAM 10, D1 antag 90 and D1 agonist 11.
Screening Clc1ccc(OCc2cc(-c3ccccc3)no2)cc1Cl returned D1 PAM -3, GALK inhibitor -2%, USP2a block 3%, D1 antag -3, D1 agonist 16 and Eya2 inh 2%.
`Cc1cccc(C)c1NC(=O)CNC(=O)Cc1c[nH]c2ccccc12` gave D1 PAM 0, USP2a block 0%, D1 antag -10, D1 agonist 1 and Eya2 inh 5%.
Screening COc1ccc(Nc2ncnc3c2cnn3-c2cccc(C)c2)cc1OC returned D1 PAM -9, GALK inhibitor 3%, USP2a block -2%, D1 antag -3, D1 agonist 0 and Eya2 inh -3%.
For Cc1ccc(CNC(=O)/C=C/c2ccccc2Cl)cc1 the results were D1 PAM -3, GALK inhibitor -2%, USP2a block 1%, D1 antag -12, D1 agonist 7 and Eya2 inh 5%.
Screening COc1ccc(OC)c(NC(=O)CN2C(=O)CCc3cc(S(=O)(=O)N4CCCCC4)ccc32)c1 returned D1 PAM 0, D1 antag 4 and D1 agonist 2.
